IL1B secr inh = qHTS for Inhibitors of Inflammasome Signaling: IL-1-beta AlphaLISA Primary Screen. THP-1 LPS/ATP IL-1B secretion, AlphaLISA, 16 h; stronger effect = lower value. AID 743279, 2014. 360,000 tested, 4.7% active. activity change, % at 57.5 µM; in the data active = activity change below about -50%; inconclusive = mostly about -30% to -49%
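THP-1 cells pretreated 1 hr with compounds (up to 57.5 uM final), then stimulated with LPS (250 ng/mL final) plus ATP (1.25 mM final); secreted IL-1B measured by AlphaLISA after 16 hr, decreased signal indicating inhibition.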
ATXN2 expr inh = Primary qHTS for Inhibitors of ATXN expression. 360,000 tested, 0.72% active. AID 1745845, 2022. Potency, µM (top dose mostly 57 µM), actives largely listed as inhibitors. HEK-293 ATXN2-luciferase reporter, luminescence, 24 h; note: nearly all actives have a fitted effect of over 55% in size
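ATXN2-luciferase reporter cells (luciferase flanked by upstream and downstream ATXN2 gene portions) were treated 24 h at 37 °C with compounds at up to 57 uM. SteadyGlo luminescence gave expression; GF-AFC fluorescence gave viability.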
HepG2 viability = qHTS for Inhibitors of TGF-b: Cytotox Counterscreen; HepG2 CAGA-GFP viability, ATP luminescence, 18 h; Potency, µM (series often up to 46.1 µM), hits mostly cytotoxic; 410,000 tested, 0.76% active; AID 588856, 2011
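CellTiter-Glo luminescence gave cytotoxicity after 18 hours at 37 degrees C. The cells were HepG2 CAGA-GFP in 1% FBS DMEM, stimulated with 500 pg/mL TGF-beta after compound addition. %Activity was normalised to no-cell wells (complete cell-killing) and DMSO (no toxicity), and curves were fitted and classified.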
TGFb inhibitor = qHTS for Inhibitors of TGF-b | 410,000 tested, 1.2% active | AID 588855, 2011 | Potency, µM (highest dose often 46.1 µM), hits mostly inhibitors | HepG2 CAGA-GFP TGF-b/SMAD3 reporter, GFP fluorescence, 18 h; TGF-beta stimulated, 500 pg/mL final; note: nearly all actives have a fitted effect of over 65% in size
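First, reporter cells (HEPG2 CAGA-GFP) rested 2 h at 37 degrees C. Next, compounds were pinned in and TGF-beta added to 500 pg/mL final. After 18 h, GFP was imaged per cell and summed per well.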
S2 tox = Viability Counterscreen for Primary qHTS for Inhibitors of ATXN expression; S2 cells (HEK-293 line with an ATXN2-luciferase reporter) viability, CellTiter-Fluor protease fluorescence, 24 h; AID 651635, 2014; 400,000 tested, 0.49% active; Potency, µM (doses to about 56.7 µM), actives largely listed as cytotoxic; note: nearly all actives have a fitted effect of over 40% in size
Hits are given with their value; - = inactive; ? = inconclusive; . = no result shown; [ ] = another dose, or the depositor's remark. Most compounds without a hit are left out; they make up all but 5.7% or so of the library. Unless noted, calls come from the whole dose curve; as a rule, active = well fitted curve in the direction sought with a large enough effect; inconclusive = small, poorly fitted or top-dose-only effect, or another doubt; inactive = no such curve, though single readings can be large; an effect the other way counts as inactive or inconclusive.

SMILES | IL1B secr inh | ATXN2 expr inh | HepG2 viability | TGFb inhibitor | S2 tox
COc1ccc2cc1Oc1cc3c(cc1OC)CC[N+](C)(C)[C@H]3Cc1ccc(cc1)Oc1c(OC)c(OC)cc3c1[C@@H](C2)[N+](C)(C)CC3 | . | - | . | . | -
CCC(C)[C@H](N)C(=O)N[C@H]1CCC2C3CC=C4C[C@@H](O)CC[C@]4(C)C3CC[C@@]21C (stereo partly specified) | -111 | . | 16µM | ? | ?
O=C(c1ccco1)N1CCN(C(=O)c2ccco2)C1=S | -100 | - | - | 11µM | ?
Cc1ccccc1CN1C(=O)C(O)(CC(=O)c2ccccc2)c2cc(Cl)ccc21 (stereo unspecified) | . | . | 20µM | ? | .
C(#Cc1ccccc1)C[N+]1(CC#Cc2cccc3ccccc23)CCOCC1 | -84 | -[11.3 µM] | - | - | -
Cc1ccc(-c2nnc(Nc3ccc(CC(N)=O)cc3)c3ccccc23)cc1S(N)(=O)=O | - | - | - | ? | -
O=c1ccn(Cc2ccccc2)c(SCc2ccccc2)n1 | - | - | - | - | -
Cc1cccc(COc2ccccc2C(=O)N(C)CC(=O)Nc2cccc(F)c2)c1 | - | - | - | - | -
CC(OC(=O)c1oc2ccccc2c1COc1ccccc1)C(=O)NC(N)=O (stereo unspecified) | -62 | - | - | - | -
Cc1ccc(O)c(NC(=O)c2cc3nc4c(c(C(F)(F)F)n3n2)CCc2ccccc2-4)c1 | -51 | - | - | - | -
O=Cc1ccc(O)c(O)c1 | -57 | - | - | - | -
CC(=O)c1ccc(NC(=O)CSc2nccn2Cc2ccco2)cc1 | . | . | - | - | .
Cc1ccc(C2C=C(c3ccc(Cl)cc3)Nc3nc(NC(=O)c4ccco4)nn32)cc1 (stereo unspecified) | . | - | - | - | .
Cc1cc(C)c(S(=O)(=O)NCC(c2ccco2)N2CCN(c3ccccc3)CC2)c(C)c1 (stereo unspecified) | . | . | - | - | .
COC(=O)c1cccc(-c2cc(Cl)c3c(c2)CC(CNC(=O)c2cccnc2)O3)c1 (stereo unspecified) | . | . | . | . | -
COc1ccc(C(=O)NN)cc1 | - | - | - | - | -
COc1ccc(NC(=O)c2cc(S(=O)(=O)N3CCCCC3)c[nH]2)cc1 | - | - | - | - | -
COc1ccc(NC(=O)c2c(NCc3cccs3)sc3c2CCCCC3)cc1 | . | ? | - | ? | -
COc1ccc(-c2cc3nc(C)cc(-c4ccc(OC)cc4)n3n2)cc1 | - | - | - | - | -
FC(F)(F)c1ccc(NC(=S)NC2CCCCC2)cc1 | -100 | - | - | ? | -
O=C(Nc1cccc(C(F)(F)F)c1)Oc1ccc(Cl)c2cccnc12 | -102 | ? | 14µM | 7.1µM | -
CCOC(=O)C1CCN(c2ccc(-c3cccs3)nn2)CC1 | - | - | 7.1µM | - | -
C=CCn1c(CNc2ccc(C)cc2)nnc1SCC(=O)N/N=C/c1ccc(O)cc1O | - | 20µM | - | ? | -
CCC(=O)Nc1cccc(C(=O)/C=C/c2ccc(F)cc2)c1 | -80 | ? | 14µM | 20µM | ?
CCc1c(C)nc2cc(-c3ccc(OC)c(OC)c3)nn2c1N1CCC(C)CC1 | - | - | - | - | -
SMILES | IL1B secr inh | ATXN2 expr inh | HepG2 viability | TGFb inhibitor | S2 tox
C=C1C(=O)C=C2CN(C(=O)c3ccccc3)[C@@](Cc3ccc(F)cc3)(C(=O)OC)[C@@H]12 | -103 | 3.2µM | 3.2µM | 1.8µM | 4.5µM
O=C(CCN1CCCCC1)c1ccccc1 | - | - | - | ? | -
O=C(Nc1ccc(Nc2ccncc2)cc1)c1ccc([N+](=O)[O-])cc1 | -97.5 | . | 17.8µM | 17.8µM | ?
CCOc1ccc(C(=O)C2CCN(CC(=O)Nc3ccccc3N3CCOCC3)CC2)cc1 | - | ? | - | 14.1µM | -
CCN(N=O)c1ccc(C=C2C=Cc3ccccc32)cc1 | -65.7 | - | - | - | -
COc1ccc(Nc2nc(=O)c3cc([N+](=O)[O-])ccc3s2)cc1 | - | - | 4µM | - | -
CN(C)c1ccc(NC(=O)CSc2nc3ccccc3c(=O)n2C2CCCCC2)cc1 | -51 | - | - | - | -
COc1cccc(NC(=O)N2CCCC2)c1 | - | . | - | - | -
Cc1cccc(-n2c(C)cc(C(=O)NC3CCCCC3)c2C)c1 | -90 | - | - | - | -
C#CCOc1ccc(C(=O)N(C)c2ccccc2I)cc1 | . | . | - | - | .
Cc1c(NC(=O)c2ccc(S(=O)(=O)N(C)C)cc2)cccc1-n1cnnn1 | - | . | - | - | -
CN(C)CCC=C1c2ccccc2COc2ccc(CC(=O)O)cc21 | . | - | . | . | .
Cc1cccc(-n2cc(CN3CCCN(C=O)CC3)c(-c3cccc(F)c3)n2)c1 | - | - | - | - | -
O=C(Cc1ccccc1)N1CCCC(c2nc(-c3ccc(S(=O)(=O)N4CCCC4)cc3)no2)C1 (stereo unspecified) | -71.5 | - | - | - | ?
CC1=NN(c2cccc(C(=O)O)c2)C(=O)/C1=C\C=C\c1ccco1 | -96 | - | - | ? | ?
CCOc1ccc(NC(=O)C2CCN(C(=O)N3CC(C)Oc4ccc(Cl)cc43)CC2)cc1 (stereo unspecified) | . | . | - | ? | .
COc1ccc(CNC(=O)c2cnc(N3CCCC3)nc2C)cc1 | . | - | - | - | -
C=C1C(=O)[C@]23C[C@H]1CCC2[C@@]1(C)C(C[C@@H]3O)[C@](C)(C(=O)OC)CC[C@@H]1O (stereo partly specified) | -111 | 1.6µM | 5µM | 0.79µM | .
C(=N\Nc1nc(-c2cccnc2)nc2ccccc12)/c1ccccc1 | . | - | - | - | .
COc1cc(-c2nnc(SCCOc3ccc(Cl)cc3C)o2)cc(OC)c1OC | . | - | 11µM | - | -
COC(=O)C1=C(C(=O)OC)C(c2ccccc2O)c2sc(=O)[nH]c2S1 (stereo unspecified) | -96 | - | - | - | -
OC[C@@H]1CCC[C@@H](n2cnc3c(=S)nc[nH]c32)O1 | . | . | - | - | .
CC(C)c1ccc(NC(=O)c2cccc(Br)c2)cc1 | -52 | . | - | - | ?
O=C(COc1ccc(Br)cc1CNCCCN1CCOCC1)Nc1ccccc1 | -70 | - | - | - | -
Cc1ccc(N/N=C(/Sc2nnnn2-c2ccccc2)C(=O)c2ccccc2)cc1 | - | - | - | ? | -
